Assay [1] is described as follows: qHTS assay to identify small molecule agonists of the RXR signaling pathway - cell viability counter screen (AID 1159529). Note: nearly all actives have a fitted effect of over 50% in size. Note: potency is the fitted concentration of half-maximal effect. The method, boiled down:
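CellTiter-Glo luminescence gave viability in the wells also read for beta-lactamase. Cells (RXR-alpha-UAS-bla HEK 293T, 2% charcoal-stripped FBS medium) had 5 hr plating, then 16 hr compound exposure at 37 C; tetraoctyl ammonium bromide served as positive control.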
On the technique in general: Quantitative high-throughput screening tests each substance at several concentrations.

Assay [2] can be described thus: qHTS assay to identify small molecule antagonists of the retinoid acid receptor (RAR) signaling pathway - cell viability counter screen (AID 1159551). Note: nearly all actives have a fitted effect of over 35% in size. Note: potency is the fitted concentration of half-maximal effect. The gist of the method:
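Seed C3RL4 cells; next day add compound, then retinol to 1 uM final; incubate 6 h at 37 C; add CellTiter-Glo; read luminescence after 30 min at RT.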

The nature of assay [3]: qHTS assay to identify small molecule antagonists of the retinoic acid receptor (RAR) signaling pathway (AID 1159552; note: nearly all actives have a fitted effect of over 50% in size; note: potency is the fitted concentration of half-maximal effect). The method, boiled down: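 Luminescent RARE reporter read-out in C3RL4 cells: 6 hr co-treatment at 37 C of test compounds with retinol at 1 uM final. Cells plated overnight beforehand; luciferase reagent incubated 30 min at room temperature before reading.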

Assay [4] is described as follows: qHTS assay to identify small molecule agonists of the retinoic acid receptor (RAR) signaling pathway (AID 1159553). Note: potency is the fitted concentration of half-maximal effect. To be noted: C3RL4 RARE luciferase reporter, agonist, 6 h; activation: at 73.3 µM (top of the series) unless noted. The method, boiled down:
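Activation of retinol signaling was monitored via a RARE luciferase reporter in C3RL4 cells. After 6 hr compound treatment at 37 C, detection reagent was added for 30 min at room temperature before luminescence reading.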

Assay [5] in a line: qHTS assay to identify small molecule antagonists of the estrogen related receptor (ERR) signaling pathway - cell viability counter screen (AID 1224818).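 Note: viability measured after 17.5 h of compound exposure.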 The method, boiled down: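 In the same ERR cell assay, compound-treated wells (17.5 h, 37 C) were multiplexed with a fluorogenic viability reagent, CellTiter-Fluor, read after 30 min to flag cytotoxic substances.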
Assay [6] in a line: qHTS assay to identify small molecule antagonists of the estrogen related receptor signaling pathway with the pleiotropic PPARgamma coactivator (PGC) cell viability counter screen (AID 1224822). The method, boiled down: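 Compounds in DMSO, with positive and negative controls, were applied to PGC/ERR cells (2,000/well) and left 17.5 h at 37 C before CellTiter-Fluor detection.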

Assay [7] can be described thus: qHTS assay to identify small molecule antagonists of the estrogen related receptor (ERR) signaling pathway (AID 1224819;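 note: luminescence from an ERR-driven luciferase reporter measured with One-Glo reagent; nearly all actives have a fitted effect of over 50% in size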). The gist of the method:
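qHTS in ERR cells, 2,000/well, 1536 format. Cpd (DMSO) added after 6 h settle, 18 h 37 C. One-Glo luminescence, 30 min RT.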

The nature of assay [8]: qHTS assay to identify small molecule agonists of the estrogen related receptor (ERR) signaling pathway (AID 1224820). The method, boiled down:
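ERR reporter cells (NTP line) plated 2,000/well, incubated 6 h at 37 C/5% CO2, then pinned with compounds in DMSO and held 18 h at 37 C. One-Glo added; luminescence read after 30 min at room temperature.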

For assay [9], the system named is estrogen-related receptor alpha (ERRalpha) with PGC-1alpha coactivator, human. The experiment in a line: qHTS assay to identify small molecule antagonists of the estrogen related receptor signaling pathway with the pleiotropic PPARgamma coactivator (PGC) (AID 1224821; calls by dose curve;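 note: lower luminescence signal means antagonism of PGC/ERR signalling; nearly all actives have a fitted effect of over 50% in size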). The gist of the method: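 Cells engineered for PGC/ERR signalling (line from NTP) were plated 6 h at 37 C/5% CO2, then exposed to DMSO-dissolved compound for 18 h at 37 C. Luciferase activity was read by One-Glo luminescence after 30 min at room temperature.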

A short description of assay [10]: qHTS assay to identify small molecule agonists of the estrogen related receptor signaling pathway with the pleiotropic PPARgamma coactivator (PGC) (AID 1224823). The gist of the method:
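PGC/ERR reporter cells were seeded, rested 6 h at 37 C/5% CO2, then exposed to compounds in DMSO by pin transfer for 18 h at 37 C. Luciferase activity was read as luminescence after One-Glo reagent and 30 min at room temperature.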

SMILES strings stand for the structures. Values joined by “and” are separate entries in the source; they are usually repeats but may differ in a detail not shown here. Equal values may be shown once. Records with an inconclusive call do not appear. Where a structure was tested more than once in an assay, its records may differ in their call. Active and inactive are the calls of the source. Unless noted, calls come from the whole dose curve; as a rule, active = well fitted curve in the direction sought with a large enough effect in the repeat runs; inconclusive = weak or mixed curves; inactive = no such curve, though single readings can be large; an effect the other way counts as inactive or inconclusive.

For `Nc1ccc2ccccc2c1`, the Potency result in assay [1], in assay [2] and in assay [3] was “inactive” each time. For the same molecule, in assay [4], the Potency was 33.2 µM (active).

For the molecule `N#Cc1nn(-c2c(Cl)cc(C(F)(F)F)cc2Cl)c(N)c1S(=O)C(F)(F)F` (stereo not drawn), the Potency entry in assay [1], in assay [2] and in assay [4] was “inactive” each time.

With `CCC(=O)Nc1ccc(Cl)c(Cl)c1`, the Potency result in assay [1], in assay [2], in assay [3] and in assay [4] was “inactive” throughout.

In the case of `Oc1ccc(Cl)cc1Cl`, the Potency result in assay [1], in assay [2], in [3] and in [4] was “inactive” throughout.

For `N#Cc1c(Cl)c(Cl)c(Cl)c(C#N)c1Cl`, the Potency was 6.05 µM (active) and 4.9 µM (active) in [1]; 37.8 µM (active) and 38.6 µM (active) in [2]; 3 µM (active) and 3.06 µM (active) in assay [3]; 847 nM (active) and 486 nM (active) in assay [4].

For the molecule `COC(=O)Nc1nc2ccccc2[nH]1`, the Potency result in assay [1], in assay [2], in assay [3] and in [4] was “inactive” in each case.

Turning to `CCCCCCCCCc1ccc(O)cc1`, the Potency entry in assay [2] and in assay [3] was “inactive” in each case. In addition, the Potency in assay [4] is 19.5 µM (active).

For the molecule `N#CC(c1ccccc1)c1ccccc1`, the Potency entry in assay [2], in assay [3] and in [4] was “inactive” each time.

Take `N#CCCCCC#N`: in assay [2], the Potency entry is “inactive”.

For the molecule `Clc1ccccc1-c1nnc(-c2ccccc2Cl)nn1`, the Potency entry in assay [2] and in assay [3] was “inactive” each time. For the same molecule, the Potency in [4] is 6.8 µM (active).

For the molecule `CC(C)=CC1C(C(=O)OCc2cccc(Oc3ccccc3)c2)C1(C)C` (stereo not drawn), the Potency result in assay [2], in assay [3] and in assay [4] was “inactive” in each case.

Consider `CC1=C(C(=O)Nc2ccccc2)SCCO1`, for which the Potency result in assay [2] and in [3] was “inactive” throughout. Further, the Potency in assay [4] is 15.6 µM (active).

Consider `Cn1c(-c2ccccc2)cc(-c2ccccc2)[n+]1C`, for which the Potency entry in [2], in assay [3] and in assay [4] was “inactive” in each case.

In the case of `CC(C)Nc1nc(Cl)nc(NC(C)C)n1`, in assay [2], the Potency result is “inactive”.

Consider `ClC(Cl)(Cl)Br`, for which the Potency result in [2], in assay [3] and in assay [4] was “inactive” throughout.

Turning to `C=CC(=O)OCC(CC)(COC(=O)C=C)COC(=O)C=C`, in [2], the Potency entry was “inactive”. The Potency in [3] is 8.87 µM (active) and 15.4 µM (active); in [4], 2.23 µM (active).

On to `Cc1cccc(N=Nc2ccc(N(C)C)cc2)c1`, for which the Potency result in assay [2] and in assay [3] was “inactive” throughout. Further, the Potency in assay [4] was 69.8 nM (active) and 34.4 µM (active).

Turning to `Clc1ccc(C(Cl)(Cl)Cl)cc1`, the Potency result in [2], in assay [3] and in [4] was “inactive” in each case.

For the molecule `CNC(=O)CSP(=S)(OC)OC`, the Potency result in [2] was “inactive”.

Consider `COP(=S)(OC)Oc1ccc(Sc2ccc(OP(=S)(OC)OC)cc2)cc1`, for which the Potency entry in assay [2] and in [3] was “inactive” each time. Moreover, in assay [4], the Potency is 61.1 µM (active) and inactive.

`CCCCCCCCCC(CC)c1ccc(S(=O)(=O)O)cc1` (stereo not drawn): the Potency result in assay [2] and in [6] was “inactive” each time. Also, the outcome in assay [5] was inactive.

As for `Clc1cccc(Cl)c1`, the Potency result in assay [2], in assay [3] and in assay [4] was “inactive” throughout.

As to `CCCCC(C#N)(Cn1cncn1)c1ccc(Cl)cc1` (stereo not drawn), the Potency result in assay [2], in [3] and in assay [4] was “inactive” in each case.

With `c1ccc2c(c1)Nc1ccccc1S2`, the Potency result in assay [2], in assay [3], in assay [4], in [7], in assay [9] and in assay [6] was “inactive” each time. Moreover, the molecule was called inactive in assay [5], in assay [8] and in assay [10].

Take `ClC(Cl)(Cl)c1ccccc1`: the Potency entry in assay [2] was “inactive”.

On to `O=[N+]([O-])c1ccc(Nc2ccccc2)cc1`, for which the Potency entry in assay [2], in assay [3] and in assay [4] was “inactive” each time.

As to `C=C(C)C#N`, the Potency result in assay [2], in [3] and in [4] was “inactive” throughout.

In the case of `Nc1ccc([N+](=O)[O-])cc1N`, the Potency in [3] was 13.7 µM (active) and inactive; in assay [4], 68.5 µM (active) and 68.6 µM (active).

Turning to `CN(C)c1ccccc1`, the Potency entry in assay [2], in assay [3] and in [4] was “inactive” throughout.

For `ClC(Cl)=C(Cl)C(Cl)=C(Cl)Cl`, the Potency entry in assay [2], in [3] and in assay [4] was “inactive” each time.

Regarding `CCOC(=O)c1ccccc1N`, the Potency result in [2], in assay [3] and in assay [4] was “inactive” throughout.

Regarding `NC(=O)CN1CCCC1=O`, the Potency entry in assay [2], in [3], in [7], in assay [9] and in assay [6] was “inactive” throughout. Further, the outcome in [5], in assay [8] and in assay [10] was inactive.

For the molecule `CCC/C=N/O`, the Potency entry in assay [2] is “inactive”.

For `OCCOCCO`, the Potency entry in assay [2], in assay [3] and in assay [4] was “inactive” throughout.

As for `CN(C)P(=O)(N(C)C)N(C)C`, the Potency result in assay [2], in assay [3] and in [4] was “inactive” each time.

Regarding `CC(C)CON=O`, the Potency entry in [2], in assay [3] and in assay [4] was “inactive” in each case.

As for `CSc1nc(NC(C)C)nc(NC(C)C)n1`, the Potency entry in assay [2], in assay [3] and in [4] was “inactive” in each case.

For the molecule `CC(C)COC(=O)c1ccccc1C(=O)OCC(C)C`, the Potency entry in assay [2], in assay [3] and in [4] was “inactive” throughout.

As for `CCCCOCCOC(C)=O`, the Potency entry in [2] is “inactive”.

In the case of `O=P(OCCCl)(OCCCl)OCCCl`, the Potency entry in assay [2], in assay [3] and in [4] was “inactive” in each case.

As to `O=[N+]([O-])c1ccc(Cl)c([N+](=O)[O-])c1`, the Potency in assay [3] is 13.9 µM (active) and 12.2 µM (active).

For `CCOP(=S)(OCC)SCn1c(=O)oc2cc(Cl)ccc21`, the Potency entry in assay [2], in [3] and in assay [4] was “inactive” throughout.

With `O=NN(c1ccccc1)c1ccccc1`, the Potency entry in assay [2], in assay [3] and in assay [4] was “inactive” each time.

In the case of `CC(C)(O)C#N`, the Potency result in assay [2], in [3] and in assay [4] was “inactive” in each case.

Values taken from PubChem BioAssay (Tox21).
